High-throughput results deposited in PubChem BioAssay by National Center for Advancing Translational Sciences (NCATS).
In the library only some 2.3% were active in any assay of this set; here they are far more common.
12-LOX inh – ALOX12 (human) lipoxygenase inhibition; P18054; purified 12hLO, xylenol orange hydroperoxide absorbance; Potency, µM (titrated, usually from 108 µM), inactives show at the highest dose activity change, negative = inhibition, hits mostly inhibitors; hit rate 1.1% among 580,000; note: % is set by controls: 0 for no effect and ±100 for the full control effect
Target sequence (P18054 whole entry, looked up): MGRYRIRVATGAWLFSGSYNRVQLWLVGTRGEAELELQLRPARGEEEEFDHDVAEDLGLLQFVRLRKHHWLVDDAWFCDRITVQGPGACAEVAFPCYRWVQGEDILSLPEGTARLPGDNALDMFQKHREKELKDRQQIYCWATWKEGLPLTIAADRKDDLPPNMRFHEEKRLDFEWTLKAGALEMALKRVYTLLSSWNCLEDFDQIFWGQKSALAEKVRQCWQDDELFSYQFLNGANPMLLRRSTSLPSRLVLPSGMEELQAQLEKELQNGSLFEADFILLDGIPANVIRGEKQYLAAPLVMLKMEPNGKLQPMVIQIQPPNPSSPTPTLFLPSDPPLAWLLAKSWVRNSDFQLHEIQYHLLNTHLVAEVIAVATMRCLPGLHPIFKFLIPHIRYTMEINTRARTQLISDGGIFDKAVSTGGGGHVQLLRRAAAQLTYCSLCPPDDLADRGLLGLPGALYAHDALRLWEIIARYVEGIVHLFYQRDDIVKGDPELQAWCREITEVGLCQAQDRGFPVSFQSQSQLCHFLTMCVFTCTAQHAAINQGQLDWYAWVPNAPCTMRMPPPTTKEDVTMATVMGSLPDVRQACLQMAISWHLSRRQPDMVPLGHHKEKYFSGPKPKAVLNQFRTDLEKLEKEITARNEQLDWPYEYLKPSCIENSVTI
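Purified human 12hLO (150 nM final) in 25 mM Hepes, 0.01% Triton X-100, pH 7.0 was preincubated 15 min at room temperature with compound. Then 40 uM arachidonic acid was added, 30 min. Hydroperoxide was read by Fe-XO absorbance ratio 573/405 nm.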
GLP1R inv ag – inverse agonists of human GLP-1 receptor; HEK293 GLP-1R CRE-luciferase, luminescence, 24 h; GLP-1R form is constitutively active; hit rate 1.6% among 410,000; AID 624417; Potency, µM (top dose mostly 38.3 µM), for inactives: at the top dose activity change, negative = inhibition, most hits filed as inhibitors; note: % is set by controls: 0 for no effect and ±100 for the full control effect; nearly all actives have a fitted effect of over 55% in size
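Cells are plated, allowed 12 hours at 37 deg C, then treated with compounds for 24 hr before luciferase detection reagent is added and luminescence is read after 12 min at room temperature. The HEK293 line carries constitutively active GLP-1R with a cAMP-responsive reporter.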
PTHR1 agonist – agonists of human PTHR1 parathyroid hormone receptor; Q03431; HEK293 GP2 PTHR1 cells, GloSensor cAMP luminescence, 1 h; Potency, µM (doses to about 115 µM), inactives show at the top dose activation, hits mostly activators; hit rate 0.075% among 410,000; AID 743266; note: nearly all actives have a fitted effect of over 55% in size
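HEK-293-derived GP2 cells expressing PTHR1 and a GloSensor cAMP reporter, 3,000/well, plated overnight, given luciferin plus IBMX (each 0.5 mM as added) for 1 h at 37 °C, then compound for 1 h at 37 °C. Luminescence was read after 15 min at room temperature.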
GLS inh – inhibitors of human glutaminase (GLS) | AID 624170 | hit rate 0.21% among 410,000 | Potency, µM (top dose mostly 45.5 µM), inactives show at the highest dose activity change, negative = inhibition, most hits filed as inhibitors | GLS enzymatic activity, qHTS titration; note: % is set by controls: 0 for no effect and ±100 for the full control effect
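Two-point fluorescence kinetic (t0, 30 min RT) for hKGA; glutamate detected via glutamate oxidase–HRP–Amplex Red. Substrate: 1 mM L-glutamine solution; buffer 45 mM KH2PO4, pH 8.2.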
GLP-1R agonist – GLP-1 receptor (human) agonism | Potency, µM (titrated, usually from 45.6 µM), inactives show at the highest dose activation, most hits filed as activators | HEK293 GLP-1R CRE-luciferase, luminescence, 4-6 h; cells express a hypersensitive GLP-1R form | hit rate 0.007% among 380,000 | AID 624172; note: % of control where 0% means no effect
Glioma ERSR ind – ER stress response induction in glioma | AID 602332 | U87-MG GRP78 promoter luciferase reporter, 16 h | hit rate 0.02% among 420,000 | Potency, µM, without a hit: at the top dose activation, most hits filed as activators; note: series mostly up to about 76 µM; % of control where 0% means no effect; nearly all actives have a fitted effect of over 35% in size
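Stably transfected U87-MG glioma cells carrying a GRP78-based luciferase sensor; 16 h compound incubation. Luminescence end-point read 10 min after Bright-Glo addition at room temperature.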
* = called active by the depositor; i = inactive; ? = inconclusive; . = no result shown; ! = a repeat was not active; [ ] = another dose, or the depositor's remark. Calls come from the whole dose curve; as a rule, active = well fitted curve in the direction sought with a large enough effect; inconclusive = small, poorly fitted or top-dose-only effect, or another doubt; inactive = no such curve, though single readings can be large; an effect the other way counts as inactive or inconclusive. Potency is the fitted concentration of half-maximal effect.

SMILES	12-LOX inh	GLP1R inv ag	PTHR1 agonist	GLS inh	GLP-1R agonist	Glioma ERSR ind
COc1ccccc1CN1C(=O)c2cccc3cccc(c23)C1=O	-11.2%	18.7%	i	7.94µM*	12.1%	-1.0%
Cc1cc(C)cc(NC(=O)CCNS(=O)(=O)c2cc(Br)cnc2N)c1	-0.2%	7.94µM*	i	-0.6%	2.4%	-1.6%
O=C(COc1ccccc1)Nc1ccccc1N1CCN(c2ccccc2)CC1	7.6%	-22.6%	i	7.7%	-0.1%	-1.6%
Cc1cc(C)cc(C(O)c2ncc(-c3ccc(C(F)(F)F)cc3)[nH]2)c1 (stereo unspecified)	-2.6%	?	-25.0%	1.0%	1.3%	-3.2%
COc1cccc(-c2nnnn2[C@H]2CO[C@H]3[C@@H]2OC[C@@H]3NC(=O)c2ccc(N(C)C)cc2)c1	-30.7%	.	.	.	.	.
CCCCc1c(-c2ccccc2OC)ncn1Cc1ccc(F)cc1F	2.2%	.	.	.	.	.
O=C1CN(CC(=O)Nc2c(Cl)cccc2Cl)CCN1	23.1%	.	.	.	.	.
COc1ccccc1Cc1c(-c2ccc(OC)c(OC)c2)nc2c(C)cc(Br)cn12	?	?	-16.5%	1.5%	12.1%	-2.8%
C#CCOCCOCCOCCNc1nc(N2CCOCC2)nc(N2CCN(C(=O)[C@H](CCCCN)n3cc(CCCC)nn3)CC2)n1	35.5µM*	6.0%	i	-0.3%	-0.3%	-1.7%
CC(C)(C)NC(=O)C(c1cccc2ccccc12)n1c(=O)c(-c2ccco2)nc2ccccc21 (stereo unspecified)	44.7µM*	-14.9%	-23.1%	.	.	.
COc1ccc2[nH]c3c(=O)n(Cc4ccc(C(=O)N5CCCC5)cc4)c(=S)[nH]c3c2c1	?	20.1%	i	10µM*	1.7%	1.5%
Nc1cccc(OCCOc2ccccc2)c1	-9.2%	.	.	.	.	.
COc1cc(-c2cc(C(=O)Nc3cccc(C(C)=O)c3)c3ccccc3n2)cc(OC)c1OC	14.7%	?	i	-1.3%	6.4%	-0.8%
Cc1cccc(NC(=O)CN2C(=O)N/C(=C/c3ccc(C)o3)C2=O)c1	?	11.6%	i	-7.9%	-16.7%	-4.5%
Cc1ccc2c(CN(C)Cc3ccc(Cl)cc3Cl)cc(=O)oc2c1	-16.3%	11.2µM*	-63.0%	?	0.6%	-4.7%
CC(C)c1cc(N)n[nH]1	33.7%	.	.	.	.	.
CN(Cc1ccc(Br)cc1)CC(O)COc1cccc(Br)c1 (stereo unspecified)	0.891µM*	?	-1.1%	0.0%	3.0%	-1.2%
CCN(CC)CCCN1CC(O)=C(c2nc3ccccc3s2)C1=N	-13.0%	11.2µM*	i	9.2%	4.8%	-3.1%
CC(=NNC(=S)N1CCCCC1)c1ccccn1	44.7µM*	-84.3%	-95.6%	14.8%	-4.3%	-2.5%
S=C(NCCSCc1ccc(Cl)cc1)Nc1ccccc1	44.7µM*	?	-13.0%	9.2%	-10.9%	-5.2%
C/C(CCc1oc2ccc(C)cc2c1-c1ccc(C)o1)=N\O	39.8µM*!	.	.	.	.	.
CCNC(=O)CN(CC)CCc1ccccc1	5.6%	.	.	.	.	.
COc1ccc(Cl)cc1NC(=O)CCC1CCCN(C(=O)c2ccoc2C)C1 (stereo unspecified)	19.2%	.	.	.	.	.
CCn1c(=O)c2cc(C(=O)NCCN(C)C)sc2c2ccccc21	5.7%	?	i	3.2%	17.0%	1.9%
CN1CCC(OC(c2ccccc2)c2ccc(Cl)cc2)C1 (stereo unspecified)	-9.1%	3.16µM*	-9.3%	0.0%	5.0%	-4.5%
SMILES	12-LOX inh	GLP1R inv ag	PTHR1 agonist	GLS inh	GLP-1R agonist	Glioma ERSR ind
CNC(=O)c1cccc(NC(=O)c2cccc(OCc3c(C)noc3C)c2)c1	8.1%	.	.	.	.	.
CN(C)c1ccc(NCc2cccc(Br)c2)cc1	7.94µM*	.	.	.	.	.
N#C/C(=C/c1ccc(Sc2nc3ccccc3[nH]2)o1)c1cccc(F)c1	?	?	-20.2%[57.5 µM]	-1.7%	-9.2%	0.4%
OCCN1CCN(CC/C=C2/c3ccccc3CSc3ccccc32)CC1	5.0%	8.91µM*	-22.6%	2.9%	4.3%	-5.8%
CC1CCCN(c2ccc(N)cc2C(N)=O)C1 (stereo unspecified)	-4.2%	?	i	7.08µM*	10.0%	-1.5%
CCc1oc2ccccc2c1C(=O)c1cc(I)c(O)c(I)c1	12.8µM*	.	.	3.8%	-0.6%	-4.5%
O=C(Nc1cc2c(cc1Sc1ccccc1)OCCO2)c1ccc2c(c1)OCCCO2	3.3%	.	.	.	.	.
CN(C)C(=O)c1ccc(-c2nccc(NCc3ccccc3)n2)cc1	44.7µM*	.	.	.	.	-2.0%
O=C(CSc1nnc2ccc(-c3ccccn3)nn12)N1CCN(c2ccccc2)CC1	-20.6%	.	.	.	.	.
CN1CCN(CC(=O)Nc2nc(-c3ccccc3)cs2)CC1	-13.6%	?	-21.4%	5.2%	-0.1%	2.2%
CCOc1ccc(CSCCNC(=S)Nc2ccc(OC)cc2)cc1	44.7µM*	?	-18.6%	13.8%	-2.6%	0.6%
COc1ccc(C(=O)C(CN2CCCC2)c2ccccc2)cc1 (stereo unspecified)	-7.5%	5.62µM*	-31.5%	1.4%	-17.1%	-14.8%
COc1cc2c(cc1OC)[C@@H]1C(=O)c3ccc4c(c3O[C@@H]1CO2)C=CC(C)(C)O4	?	.	.	.	.	0.0%
COc1ccc(C(c2c(NC(=O)c3ccco3)sc(C)c2C)N2CCOCC2)cc1OC (stereo unspecified)	-25.0%	-20.9%	-23.7%	-7.6%	15.8%	-3.6%
COc1ccc(C)cc1-n1c(SCC(=O)Nc2ccc3c(c2)OCO3)nc2ccccc2c1=O	-0.3%	.	.	.	.	.
C/C(=N\NC(=S)NCCc1ccccc1)c1ccc(O)cc1O	?	?	-27.8%	?	26.7%	4.2%
CNC(=O)NC(=O)C(C)Sc1nc(C2CC2)nc2ccccc12 (stereo unspecified)	-67.5%	.	.	.	.	.
COc1ccc(Nc2nc3cc(-c4ccccc4C)sc3c(=O)n2C)cc1OC	35.5µM*	16.1%	i	4.9%	10.4%	0.1%
O=C(CCS(=O)(=O)c1ccc(F)cc1)Nc1nc(-c2ccccn2)cs1	13.2%	?	i	0.2%	-0.5%	-4.8%
CCN(CC)CCN(C(=O)c1cc2ccccc2cc1OC)c1nc2ccc(OC)cc2s1	-22.5%	5.62µM*	-5.6%	4.7%	-7.1%	-6.4%
CCCCCCCCN1C(=O)[C@H](CC(=O)NCc2ccc(OC)c(OC)c2)C[C@@]2(C(=O)OCC)CCCC=C12	?	10µM*	-38.2%	-4.0%	3.6%	.
CN1CCN(Cc2ccc(-c3ccc(C(C)(C)C#N)cc3)nc2)CC1	20µM*	.	.	.	.	.
COCCNC(=O)c1cc2c(-c3ccccc3F)nn(C)c2s1	?	20.4%	i	-16.6%	-0.5%	0.3%
CC(C)(O)C(=O)NN(Cc1ccccc1)c1ccccc1	-16.6%	-5.7%	i	9.7%	1.2%	-7.8%
Cc1cc(N2CCN(C(c3ccccc3)c3ccccc3)CC2)n2ncnc2n1	?	11.2µM*	-11.3%	-6.4%	20.9%	-3.0%
